Screen size: about 39,000 compounds; about 1,500 (3.8%) were called active. Many of the other results were omitted from the sample, so actives are more common in it than they were.

The test system of this assay is HSkMC (human skeletal muscle cells). The assay can be described thus: cytotoxicity call (relative viability < 0.9). To be noted: 10 µM.
For the molecule `CC(C)(C)[S@@](=O)N1Cc2cc(C(=O)NCc3ccccc3F)nc(-c3cccc(-c4cccnc4)c3)c2[C@H]1CCO`, the cytotoxicity call is “inactive”.
Then `COc1ccc(S(=O)(=O)Nc2ccc3c(c2)C(=O)N([C@H](C)CO)C[C@@H](C)[C@H](CN(C)S(C)(=O)=O)O3)cc1`, with “inactive”.
`Cc1ccc(S(=O)(=O)N(C)C[C@@H]2Oc3c(NC(=O)c4ccncc4)cccc3C(=O)N([C@H](C)CO)C[C@@H]2C)cc1`: the cytotoxicity call was “inactive”.
Next, `C[C@@H]1CCCCO[C@H](CN(C)S(=O)(=O)c2ccc(Cl)cc2)[C@@H](C)CN([C@H](C)CO)C(=O)c2cc(NC(=O)Nc3ccc4c(c3)OCO4)ccc2O1`: “inactive”; `C[C@@H]1CN([C@@H](C)CO)C(=O)c2cc(NC(=O)Nc3ccc(F)cc3)ccc2O[C@H]1CN(C)Cc1ccc(Cl)c(Cl)c1`: “inactive”.
As to `C[C@H]1CN([C@@H](C)CO)C(=O)c2cc(NC(=O)Nc3ccc(C(F)(F)F)cc3)ccc2O[C@H]1CN(C)Cc1ccc(C(F)(F)F)cc1`, the cytotoxicity call is “active”.
In the case of `C[C@H](CO)N1C[C@H](C)[C@H](CN(C)Cc2ccc(C(F)(F)F)cc2)Oc2ccc(NC(=O)Nc3ccc(C(F)(F)F)cc3)cc2CC1=O`, the cytotoxicity call is “active”.
Consider `C[C@H](CO)N1C[C@H](C)[C@H](CN(C)Cc2ccc(C(=O)O)cc2)OCCCC[C@H](C)Oc2ccc(NC(=O)Nc3ccccc3)cc2C1=O`, for which the cytotoxicity call is “inactive”.
Then `CN1CCN(c2ccc(OC(F)(F)F)c(Nc3ncc4c(n3)-c3c(c(C(N)=O)nn3CCO)CC4)c2)CC1`, with “active”; and `CCO[C@H]1OC(C(=O)N2CCN(Cc3ccccc3)CC2)=C[C@@H](C)[C@@H]1CCCOC(=O)NCCCCCC(=O)NO`, with “inactive”; and `O=C(c1ccc(S(=O)(=O)N2CCCCCC2)cc1)N(Cc1cccnc1)c1nc2c(F)cc(F)cc2s1`, with “inactive”.
Next, `C[C@@H]1CCCCO[C@H](CN(C)Cc2ccc(C(F)(F)F)cc2)[C@H](C)CN([C@@H](C)CO)C(=O)c2cc(NS(=O)(=O)c3ccc(Cl)cc3)ccc2O1`: “active”; `C[C@H](CO)N1C[C@H](C)[C@H](CN(C)C(=O)Nc2cccc3ccccc23)OCCCC[C@H](C)Oc2ccc(NC(=O)Nc3ccc(C(F)(F)F)cc3)cc2C1=O`: “inactive”; `C[C@@H]1CN([C@H](C)CO)C(=O)c2cccc(NS(=O)(=O)c3ccc(F)cc3)c2O[C@@H]1CN(C)C(=O)Nc1ccc(C(F)(F)F)cc1`: “inactive”.
Next, `CN(C)CC#Cc1ccc([C@@H]2[C@@H](CO)N3CCCCN(C(=O)CN(C)C)C[C@@H]23)cc1`: “inactive”.
`C[C@H]1CCCCO[C@@H](CN(C)C)[C@@H](C)CN([C@@H](C)CO)C(=O)c2cc(NS(=O)(=O)c3cn(C)cn3)ccc2O1`: the cytotoxicity call is “inactive”.
With `C[C@H]1CN([C@@H](C)CO)C(=O)Cc2cc(NC(=O)Cc3cn(C)c4ccccc34)ccc2O[C@H]1CN(C)Cc1ccc(C(F)(F)F)cc1`, the cytotoxicity call is “inactive”.
Regarding `C[C@@H]1CN([C@@H](C)CO)C(=O)Cc2cc(NC(=O)CCCCCC(=O)Nc3ccccc3N)ccc2O[C@@H]1CN(C)Cc1ccc(C(F)(F)F)cc1`, the cytotoxicity call is “active”.
With `COc1ccc(CN(C)C[C@@H]2Oc3c(NC(=O)Nc4ccc(C(F)(F)F)cc4)cccc3C(=O)N([C@@H](C)CO)C[C@H]2C)cc1`, the cytotoxicity call is “active”.
Then `C[C@H](CO)N1C[C@H](C)[C@@H](CN(C)Cc2ccc(C(F)(F)F)cc2)Oc2c(NC(=O)c3nc4ccccc4s3)cccc2C1=O`, with “inactive”; and `CO[C@H]1CN(C)C(=O)c2cc(NS(C)(=O)=O)ccc2OC[C@@H](C)N(C(=O)c2ccc3c(c2)OCO3)C[C@@H]1C`, with “inactive”; and `CO[C@H]1CN(C)C(=O)c2cc(NS(=O)(=O)CC(F)(F)F)ccc2OC[C@@H](C)N(C(=O)NC(C)C)C[C@@H]1C`, with “inactive”.
Regarding `O=C(C[C@H]1CC[C@H]2[C@@H](COC[C@@H](O)CN2S(=O)(=O)c2ccc(Oc3ccccc3)cc2)O1)NC1CCC1`, the cytotoxicity call was “inactive”.
As to `O=C(C[C@@H]1C[C@@H]2c3cc(NC(=O)Nc4ccccc4F)ccc3O[C@@H]2[C@@H](CO)O1)NCc1ccc(Oc2ccccc2)cc1`, the cytotoxicity call was “inactive”.
Turning to `C[C@H]1CCCCO[C@H](CN(C)C(=O)Nc2ccc(C(F)(F)F)cc2)[C@@H](C)CN([C@@H](C)CO)C(=O)c2cc(NC(=O)Nc3ccc(C(F)(F)F)cc3)ccc2O1`, the cytotoxicity call was “inactive”.
Next, `C[C@H](CO)N1C[C@H](C)[C@@H](CN(C)Cc2ccc(C(=O)O)cc2)OCCCC[C@H](C)Oc2ccc(NC(=O)CCC(F)(F)F)cc2C1=O`: “inactive”.
On to `CC=Cc1ccc2n(c1=O)C[C@@H]1[C@@H](CO)[C@H](C(=O)NCC3CC3)[C@H]2N1S(=O)(=O)c1cn(C)cn1`, for which the cytotoxicity call is “inactive”.
Then `CC(C)CC#Cc1ccc2c(c1)O[C@H](CN(C)C(=O)c1ccncc1)[C@@H](C)CN([C@H](C)CO)S2(=O)=O`, with “inactive”; and `Cc1cc(C)nc(SCC(=O)NN)n1`, with “inactive”; and `C[C@@H]1CN([C@@H](C)CO)C(=O)c2cc(NS(=O)(=O)c3ccc(F)cc3)ccc2O[C@@H](C)CCCCO[C@@H]1CN(C)S(=O)(=O)c1cn(C)cn1`, with “inactive”.
Then `CCS(=O)(=O)NCC[C@H]1CC[C@H](NC(=O)Cc2ccccn2)[C@H](CO)O1`, with “inactive”; and `C[C@H]1O[C@@H](O[C@H]2[C@@H](O)C[C@H](O[C@H]3[C@@H](O)C[C@H](O[C@H]4CC[C@@]5(C)[C@H](CC[C@@H]6[C@@H]5C[C@@H](O)[C@]5(C)[C@@H](C7=CC(=O)OC7)CC[C@]65O)C4)O[C@@H]3C)O[C@@H]2C)C[C@H](O)[C@@H]1O`, with “active”.
Next, `Nc1ccccc1CO`: “inactive”; `C[C@H](CO)N1C[C@H](C)[C@@H](CN(C)S(C)(=O)=O)Oc2cc(C#CCN(C)C)ccc2S1(=O)=O`: “inactive”.
Turning to `C[C@@H]1CN([C@@H](C)CO)C(=O)c2cc(C#CC3(O)CCCC3)cnc2O[C@@H]1CN(C)C(=O)Cc1ccccc1`, the cytotoxicity call is “inactive”.
Next, `COc1ccc(C#Cc2cnc3c(c2)C(=O)N([C@H](C)CO)C[C@H](C)[C@H](CN(C)CC2CCOCC2)O3)cc1`: “inactive”.

These data come from the antibiotic and cytotoxicity screens of Wong et al. (2023).
